Source: PubChem BioAssay (NCI)
Compounds without any hit were thinned out: in the full panel of roughly 83,000, 20% have a hit.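 Single-dose data. Exposure time 48 hours. Values below 10 considered active.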 A number with no mark means an inactive call. Activity calls are given as the source filed them.

Assays:
Test in all cases: NCI-60 one-dose screen, 48 h (100 = growth as untreated, 0 = no growth, -100 = all killed)
Conditions in all cases: 10 µM unless noted
[1] = tested on: OVCAR-8 ovarian
[2] = tested on: OVCAR-5 ovarian
[3] = tested on: OVCAR-4 ovarian
[4] = tested on: SK-OV-3 ovarian
[5] = tested on: IGROV1 ovarian
[6] = tested on: OVCAR-3 ovarian
[7] = tested on: HS 578T breast
[8] = tested on: NCI/ADR-RES ovarian
[9] = tested on: T-47D breast
[10] = tested on: BT-549 breast
[11] = tested on: MDA-MB-435 melanoma
[12] = tested on: SW-620 colon
[13] = tested on: MCF7 breast
[14] = tested on: HCT-116 colon
[15] = tested on: HCC-2998 colon
[16] = tested on: KM12 colon
[17] = tested on: RPMI-8226 leukemia

SMILES | growth [1] | growth [2] | growth [3] | growth [4] | growth [5] | growth [6] | growth [7] | growth [8] | growth [9] | growth [10] | growth [11] | growth [12] | growth [13] | growth [14] | growth [15] | growth [16] | growth [17]
O=C(CSc1nc2ccccc2[nH]1)Nc1ccc(-c2nc3ccccc3s2)c(Cl)c1 | -9.6% (active) | 20.4% | -39.8% (active) | 12.4% | -52.3% (active) | -17.2% (active) | 65.2% | 9.5% (active) | -12.7% (active) | 47.4% | 13.2% | 22.1% | 6.26% (active) | -90.2% (active) | 95.3% |  | 
CN(C[C@H]1Cc2c(cccc2N2CCN(Cc3ccccn3)CC2)CN1)[C@H]1CCCc2cccnc21 | 42.7% | 71% | 72.6% | 51.2% | 49.2% | 64.9% | 92.2% | 28.1% | 44.6% | 81.9% | 69.6% | 51.3% | 44.1% | 30.8% | 94% | 51.7% | 
COc1ccc(Nc2nn3c(-c4ccccc4)cc(-c4ccccc4)nc3c2C(N)=O)c(OC)c1 | 27.8% | 63.6% | -8.96% (active) | 63.7% | 91.6% |  | 56.8% | 30.4% | 34.9% | 46.5% | 57.5% | 57.2% | 46.7% | 21.5% | 86.9% | 51.1% | 71.8%
COc1ccc(N2CCN(Cc3cc(C(=O)/C=C/c4c[nH]c5ccccc45)ccc3O)CC2)cc1 | 95.5% | 106% | 93% | 93.5% | 109% |  | 105% | 106% | 93.8% | 107% |  | 104% | 97.4% | 110% |  | 110% | 94.8%
CN(CCCCN(C[C@H]1Cc2ncccc2CN1)[C@H]1CCCc2cccnc21)C1CCC(F)(F)CC1 | 85.6% | 79% | 108% |  | 111% | 98.4% | 105% | 85.8% | 99.2% | 85.8% | 108% | 98.7% | 83.7% | 71.1% | 88.7% | 88% | 92.5%
O=C(/C=C/c1c[nH]c2ccccc12)c1ccc(O)c(CN2CCN(c3ccc(F)cc3)CC2)c1 | 95.1% | 90.8% | 93.9% |  | 106% | 103% | 108% | 103% | 98% | 99.2% | 109% | 104% | 98.5% | 98.3% |  | 99.5% | 91%
O=C(Nc1cccc(-n2cc(-c3ccncc3)c(-c3ccc(Cl)c(O)c3)n2)c1)Nc1cc(C(F)(F)F)cc(C(F)(F)F)c1 |  | -32.9% (active) | 0.865% (active) |  | 4.8% (active) |  | -26% (active) | 4.72% (active) | 12.1% | -35.9% (active) | -31.1% (active) | 3.32% (active) | 2.71% (active) | -59.1% (active) | -56.9% (active) | -50.3% (active) | -10.9% (active)
Nc1nnc(-c2ccc3ccccc3c2O)o1 | 97.6% | 102% | 81.2% |  | 86% | 99.2% | 97.9% | 84.5% | 87.2% | 103% | 110% | 84.9% | 94% | 88.5% | 89.5% | 99.4% | 90.8%
CN(C)c1cccc2c(S(=O)(=O)/N=C(\N)Nc3nc4ccccc4s3)cccc12 | 70.6% | 84.2% | 82.4% | 46.6% | 51.7% | 8.44% (active) | 68% | 48% | 39.6% | 47.5% | -11.5% (active) | 31% | 29.6% | 42.4% | 70.4% | 35.7% | 
C=C1CCC2C3(C)COC(c4ccccc4)OC3CCC2(C)C1/C=C/C1=CCOC1=O (centres undefined) | 32.9% | 78.7% | 50% | 72.4% | 30.6% |  |  | 26.2% | 72.2% | -18.3% (active) | 31.4% | 25.6% | 31.8% | 8% (active) | 111% | 28.7% | -36.8% (active)
Nc1cc2c(cc1C(=O)c1cccc(F)c1)OCCO2 |  | 98.2% | 105% | 93.3% | 89.7% | 116% | 111% | 97.9% | 93.6% | 84.5% | 92.1% | 105% | 99.2% | 100% | 95.4% | 100% | 
CCCCCCCCN(CCCCCCCC)CCCCCCNc1cc(OC)cc2cccnc12 | 73.3% | 92.4% | 82.7% | 102% | 78.7% |  | 111% | 80.2% | 104% | 79.7% | 95.2% | 10.8% |  | -30.1% (active) | 93.4% | 58.9% | 52.3%
COc1cc(-c2nn(-c3cccc(NC(=O)Nc4ccc(Cl)c(C(F)(F)F)c4)c3)cc2-c2ccncc2)ccc1Cl | -19.9% (active) | 35.8% | 20.8% | 0.426% (active) | 25.6% |  | 2.21% (active) | -0.864% (active) | 0.618% (active) | 7.16% (active) | -52.3% (active) | 15.4% | 0.143% (active) | 5.3% (active) | 8.88% (active) | 2.88% (active) | -8.66% (active)
